Common to all, as to details: concentration: 10 µM; 24 h
The test system of experiment [1] is HCC1569. Nature of the experiment: cell number relative to DMSO (% of DMSO); higher = more cells (less growth inhibition / toxicity). In outline:
(§1)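 After 24 h at 37 °C with compounds at 10 µM, in triplicate, HCC1569 and TDF cells were fixed with 3.7% formaldehyde. Immunostaining used a rabbit anti-H1.0 antibody and an AlexaFluor 647 secondary, with DAPI, and six fields per well were imaged at ×10. H1.0 nuclear intensity or cell number is presented as percent of the plate control, from the median of replicates, with HCC1569 values smoothed for positional effects.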

Experiment [2] relates to TDF. The description is as above. The method in brief:
as §1

Experiment [3] has as its system TDF. The experiment in a line: H1.0 immunofluorescence intensity relative to DMSO (% of DMSO); higher = stronger H1.0 induction, active = 120 or more. The method in brief: as §1
The test system of experiment [4] is HCC1569. Nature of the experiment: H1.0 immunofluorescence intensity relative to DMSO (% of DMSO); higher = stronger H1.0 induction, active = 140 or more. The method in brief: as §1

Data on 22 compounds can be found in the supplement of paper PMC7156485.

Each structure is given as a SMILES string. ± gives the standard deviation of the averaged measurements.
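Wherever H1.0 immunofluorescence intensity relative to DMSO is given: TDF is a line of transformed human dermal fibroblasts of mesenchymal origin.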
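Wherever cell number relative to DMSO is given: TDF denotes transformed human dermal fibroblasts of mesenchymal origin.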

Consider `CC(C)(C)NCC(O)COc1cccc2[nH]c(=O)[nH]c12.Cl` (racemic), for which the cell number in the experiment on HCC1569 [1] was determined as 97.7; in the experiment with TDF [2] it was 110. Besides, the values for the H1.0 immunofluorescence intensity in the experiment on TDF [3] and in the experiment on HCC1569 [4] were 93.5 (inactive) and 97.9 (inactive), respectively.

Regarding `O=c1c(O)c(-c2ccc(O)cc2O)oc2cc(O)cc(O)c12` [Morin], the cell number in the experiment with HCC1569 [1] amounted to 99.7; with TDF [2], 94. Also, the H1.0 immunofluorescence intensity with TDF [3] is 89.4 (inactive); in the experiment on HCC1569 [4] it was 98.5 (inactive).

Take `Cn1cnc([N+](=O)[O-])c1Sc1ncnc2nc[nH]c12` [Azathioprine]: the cell number in the experiment on HCC1569 [1] is 99.15 ± 0.87; with TDF [2], 101.8 ± 0.74. Besides, the H1.0 immunofluorescence intensity with TDF [3] was 94.9 (inactive); in the experiment on HCC1569 [4], 97.6 (inactive).

Turning to `CC1=NS(=O)(=O)c2cc(Cl)ccc2N1` [Diazoxide], the cell number is 101.1 ± 0.59 with HCC1569 [1] and 111 ± 7.2 in the experiment with TDF [2]. Further, the H1.0 immunofluorescence intensity in the experiment with TDF [3] and in the experiment with HCC1569 [4] was 101 (inactive) throughout.

As for `Nc1nc(SCc2ccc([N+](=O)[O-])cc2)c2ncn(C3OC(CO)C(O)C3O)c2n1` (stereo not drawn) [S-(4-Nitrobenzyl)-6-thioguanosine], the cell number came to 101 in the experiment with HCC1569 [1] and 98.2 with TDF [2]. In addition, the H1.0 immunofluorescence intensity is 94.5 (inactive) in the experiment on TDF [3] and 93.2 (inactive) in the experiment on HCC1569 [4].

As to `COc1cc(NS(C)(=O)=O)ccc1Nc1c2ccccc2nc2ccccc12.Cl` [Amsacrine hydrochloride], the cell number amounted to 67.8 in the experiment on HCC1569 [1] and 32.3 in the experiment on TDF [2]. The H1.0 immunofluorescence intensity in the experiment with TDF [3] was 152 (active); in the experiment with HCC1569 [4], 113 (inactive).

`CCN(CC)CCNC(=O)c1c(C)[nH]c(C=C2C(=O)Nc3ccc(F)cc32)c1C` [Sunitinib]: the values for the cell number in the experiment with HCC1569 [1] and with TDF [2] were 92.1 and 58.7, respectively. The figures for the H1.0 immunofluorescence intensity in the experiment on TDF [3] and in the experiment with HCC1569 [4] were 106 (inactive) and 173 (active), respectively.

For `O=[N+]([O-])c1ccc(CSc2ncnc3c2ncn3C2OC(CO)C(O)C2O)cc1` (stereo not drawn) [S-(4-Nitrobenzyl)-6-thioinosine], the cell number with HCC1569 [1] came to 99; in the experiment with TDF [2] it was 111. Also, the H1.0 immunofluorescence intensity was 92.2 (inactive) with TDF [3] and 80.6 (inactive) in the experiment with HCC1569 [4].

On to `CCCCCCCCCCCCCC=CC(O)C(CO)NCCCCCCCC` (stereo not drawn) [C8 Ceramine], for which the cell number with HCC1569 [1] was 105; in the experiment on TDF [2] it was 97. Further, the H1.0 immunofluorescence intensity was 95.1 (inactive) in the experiment on TDF [3] and 121 (inactive) in the experiment on HCC1569 [4].

Take `Cl.O=C1CC2(CCCC2)CC(=O)N1CCCCN1CCN(c2ncccn2)CC1` [Buspirone hydrochloride]: the cell number with HCC1569 [1] is 97.6; with TDF [2], 96.8. Also, the values for the H1.0 immunofluorescence intensity in the experiment with TDF [3] and in the experiment with HCC1569 [4] were 94.3 (inactive) and 97 (inactive), respectively.

As for `O=C(NNC(=O)c1ccc(CNS(=O)(=O)c2ccc(F)c(Cl)c2)cc1)c1ccccc1`, the cell number with HCC1569 [1] was determined as 103; with TDF [2], 113. Moreover, the figures for the H1.0 immunofluorescence intensity in the experiment on TDF [3] and in the experiment with HCC1569 [4] were 95.9 (inactive) and 105 (inactive), respectively.

Turning to `COC1C=COC2(C)Oc3c(C)c(O)c4c(O)c(cc(O)c4c3C2=O)NC(=O)C(C)=CC=CC(C)C(O)C(C)C(O)C(C)C(OC(C)=O)C1C` (stereo not drawn), the cell number worked out at 103 in the experiment with HCC1569 [1] and 105 with TDF [2]. In addition, the H1.0 immunofluorescence intensity with TDF [3] was 97.7 (inactive); in the experiment on HCC1569 [4], 103 (inactive).

Regarding `CC1=NN(c2ccc(C(=O)O)cc2)C(=O)/C1=C\c1ccc(-c2cc(C)c(C)cc2[N+](=O)[O-])o1`, the cell number in the experiment with HCC1569 [1] came to 89.5; with TDF [2] it was 87.2. In addition, the figures for the H1.0 immunofluorescence intensity in the experiment with TDF [3] and with HCC1569 [4] were 84.9 (inactive) and 108 (inactive), respectively.

With `Cl.NC(N)=NC(=O)Cc1c(Cl)cccc1Cl` [Guanfacine hydrochloride], the cell number in the experiment with HCC1569 [1] was 104; in the experiment with TDF [2], 114. The H1.0 immunofluorescence intensity is 86.8 (inactive) in the experiment on TDF [3] and 91.5 (inactive) in the experiment on HCC1569 [4].

For `CCCOc1cc2c(cc1\C(C)=C/C=C/C(C)=C/C(=O)O)C(C)(C)CCC2(C)C`, the cell number in the experiment with HCC1569 [1] was found to be 97.9; in the experiment on TDF [2] it was 107. For the same compound, the H1.0 immunofluorescence intensity in the experiment with TDF [3] is 90.3 (inactive); in the experiment on HCC1569 [4], 95.9 (inactive).

`CN(c1ccccc1CNc1nc(Nc2ccc3c(c2)CC(=O)N3)ncc1C(F)(F)F)S(C)(=O)=O`: the cell number in the experiment on HCC1569 [1] stood at 54.4; in the experiment on TDF [2], 22.4. Moreover, the H1.0 immunofluorescence intensity with TDF [3] is 113 (inactive); in the experiment with HCC1569 [4] it was 126 (inactive).

Consider `CC[N+](CC)(CC)CCOc1cccc(OCC[N+](CC)(CC)CC)c1OCC[N+](CC)(CC)CC.[I-].[I-].[I-]` [Gallamine triethiodide], for which the cell number in the experiment with HCC1569 [1] worked out at 101; with TDF [2], 99. For the same compound, the H1.0 immunofluorescence intensity in the experiment on TDF [3] is 98.8 (inactive); with HCC1569 [4], 123 (inactive).

Take `Clc1ccc(Nc2nnc(Cc3ccncc3)c3ccccc23)cc1` [Vatalanib]: the cell number with HCC1569 [1] and with TDF [2] was 103 in each case. The H1.0 immunofluorescence intensity in the experiment with TDF [3] is 97.2 (inactive); with HCC1569 [4], 105 (inactive).

As to `CCN(CC)CCCC(C)Nc1ccnc2cc(Cl)ccc12.O=P(O)(O)O.O=P(O)(O)O` (stereo not drawn) [Chloroquine diphosphate], the cell number was found to be 98.3 in the experiment with HCC1569 [1] and 106 in the experiment on TDF [2]. The H1.0 immunofluorescence intensity in the experiment on TDF [3] is 94.7 (inactive); in the experiment on HCC1569 [4], 94.1 (inactive).

For `CN(C)CCCN1c2ccccc2CCc2ccccc21.Cl` [Imipramine hydrochloride], the figures for the cell number in the experiment on HCC1569 [1] and in the experiment with TDF [2] were 108 and 98.4, respectively. Further, the figures for the H1.0 immunofluorescence intensity with TDF [3] and with HCC1569 [4] were 97.2 (inactive) and 105 (inactive), respectively.

`CCN(CC)C(=O)C(C#N)=Cc1cc(O)c(O)c([N+](=O)[O-])c1` [Entacapone]: the cell number in the experiment on HCC1569 [1] stood at 98.2; in the experiment with TDF [2], 92. Also, the H1.0 immunofluorescence intensity with TDF [3] was 95.3 (inactive); in the experiment with HCC1569 [4], 105 (inactive).

With `CCC=CCC=CCC=CCCCCCCCCCCCC(=O)O` [Docosatrienoic acid], the figures for the cell number in the experiment with HCC1569 [1] and with TDF [2] were 101 ± 2.4 and 97.7 ± 10, respectively. In addition, the values for the H1.0 immunofluorescence intensity in the experiment on TDF [3] and in the experiment with HCC1569 [4] were 100 (inactive) and 102 (inactive), respectively.
